Shown are actives, neighbours in structure and some others; about 1% of the full set was active somewhere.
S1P4 agonist: S1P4 receptor agonists, primary screen, cell-based; Sphingosine 1-phosphate receptor 4 (Homo sapiens), O95977; S1P4-expressing cell line, agonist reporter assay; activation, % at 4.98 µM; actives 0.35% (n = 220,000); AID 1509, 2009; in the data active means activation above about 11%;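 further: 0% = DMSO vehicle and 100% = reference agonist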
Target sequence (O95977 whole entry, looked up): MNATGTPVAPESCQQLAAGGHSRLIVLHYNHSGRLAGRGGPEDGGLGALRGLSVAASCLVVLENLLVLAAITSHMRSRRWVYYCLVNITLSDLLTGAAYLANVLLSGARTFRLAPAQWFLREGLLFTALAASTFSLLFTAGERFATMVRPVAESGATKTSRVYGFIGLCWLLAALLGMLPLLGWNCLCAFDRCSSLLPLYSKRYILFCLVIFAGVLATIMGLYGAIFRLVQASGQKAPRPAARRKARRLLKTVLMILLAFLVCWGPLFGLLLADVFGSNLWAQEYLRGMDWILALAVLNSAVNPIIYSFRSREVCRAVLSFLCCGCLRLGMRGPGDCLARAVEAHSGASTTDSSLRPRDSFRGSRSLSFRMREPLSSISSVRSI
Hsp70 activator: Hsp70 transcriptional activators, primary screen, cell-based, HeLa, Hsp70 promoter luciferase, luminescence, 10 µM | activation, % at 10 µM | HeLa Hsp70 promoter luciferase reporter; scaled: vehicle 0, proteasome-inhibitor control 100% | actives 0.04% (n = 200,000);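 active means activation above the mean across all tested compounds plus 3 SD, cutoff set per campaign, cut at about 5.5% in these data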;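 further: 100% = MG132 at 30 µM as the positive control and 0% = DMSO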
HSV replic up: enhancers of HSV replication in host cells, fold increase, host cell viability; HSV replication augmentation in cells; maximum fold increase; actives 0.005% (n = 220,000); AID 1956, 2009; in the data active means maximum fold increase above about 1.5; inconclusive means no clear call, values can overlap the other calls; tested in PC3 cells
S1P4 antag: S1P4 receptor antagonists, primary screen, cell-based; S1P4-expressing cells, antagonist mode, reporter read-out; inhibition, % at 4.98 µM; actives 0.26% (n = 220,000); in the data active means inhibition above about 29%;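 further: 0% = wells stimulated with agonist and 100% = vehicle wells without agonist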
TNF death inh: inhibitors of TNF-alpha triggered necroptosis, primary screen, cell-based, Jurkat FADD-/-, single concentration; Jurkat FADD-/- TNF necroptosis rescue, ATP luminescence, 24 h; 0 = TNF only, 100 = no-TNF cells; activation (protection from cell death), % at 10 µM; actives 0.068% (n = 220,000); AID 463075, 2010;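 active means activation, meaning protection from cell death, of at least 50% relative to plate controls; inactive means activation below 50%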;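 further: necroptosis triggered by 40 ng/mL TNF-alpha added together with compound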
zVAD death inh: inhibitors of zVAD-triggered necroptosis, primary screen, L929 cells; L929 zVAD necroptosis rescue, ATP luminescence, 24 h; with zVAD 60 µM; viability rescue, % at 10 µM; AID 1377, 2008; actives 0.38% (n = 220,000);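 active means activation, scaled between plate controls, above about 75%, limit read from the data; inactive means activation under that limit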;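 further: 0% = zVAD with DMSO and 100% = DMSO alone without zVAD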
The depositor's hits bear a star; i = inactive; ? = inconclusive; · = not tested or not shown.

SMILES	S1P4 agonist	Hsp70 activator	HSV replic up	S1P4 antag	TNF death inh	zVAD death inh
O=C(Cn1cnc2ccc(Cl)cc2c1=O)c1cccs1	-3.2	-0.3	i	-15.1	67.2*	1.3
COCCNC(=O)c1ccc2snnc2c1	-2.5	-0.3	i	12.9	0.0	-0.3
NC(=O)c1ccsc1NC(=O)c1cccs1	-0.3	-0.2	i	-12.2	-1.5	26.2
OC(c1ccccc1)c1nc2ccccc2s1 (stereo not drawn)	4.3	0.5	i	11.7	50.0*	6.2
CC(C)COC(=O)Cn1cnc2ccc(Br)cc2c1=O	1.6	-0.4	·	-4.8	56.9*	0.9
O=C(Cn1nnc2ccccc2c1=O)NCC1CCC(C(=O)O)CC1 (stereo not drawn)	-0.4	·	i	-7.9	3.0	0.0
COCCNS(=O)(=O)c1ccc(SC)cc1	0.7	0.1	i	-4.8	50.2*	0.3
Cc1ccc2nc3cc([N+](=O)[O-])cc([N+](=O)[O-])c3cc2c1	0.3	-0.2	i	29.3*	-14.8	44.4
CCC(C)c1ccc(O)c(NC(=O)c2cncc(Br)c2)c1 (stereo not drawn)	1.8	-0.1	i	-0.4	78.2*	1.8
Nc1nnc(CSCc2cccc(Br)c2)s1	1.5	-0.3	i	-16.6	0.7	-0.4
CC(=O)Nc1ccc(S(=O)(=O)NCc2ccncc2)cc1	1.0	-0.4	i	-11.2	-0.4	1.2
CC1=CC(C)(C)Nc2ccc(OC(=O)C(Cc3ccccc3)N3C(=O)c4ccccc4C3=O)cc21 (stereo not drawn)	2.5	0.0	i	-4.0	-5.3	97.1*
O=[N+]([O-])c1ccc(NCc2ccccc2)nc1	-1.5	0.0	·	1.3	75.9*	2.7
CC(C)(C)c1ccc(C(=O)Nc2ccc(NC(=O)c3ccco3)cc2)cc1	-0.7	0.1	i	-4.9	-0.5	13.9
O=C(CSCc1ccc([N+](=O)[O-])cc1)NC1CCCCCC1	0.7	0.1	i	3.5	62.8*	2.0
CCCCn1cnc(C(=O)OCC)c1N	-0.6	0.1	i	-3.8	2.3	·
CCN1/C(=C/C=C/c2oc3ccc(-c4ccccc4)cc3[n+]2CC)Oc2ccc(-c3ccccc3)cc21	0.6	0.2	?	9.7	-16.7	-4.9
CC(=O)Nc1ccc(Sc2ncccc2C(=O)Nc2cc(Cl)cc(Cl)c2)cn1	-0.7	0.4	i	-11.3	-5.6	89.4*
CCOc1cc(CNCc2cccnc2)ccc1OCC(=O)NC(C)(C)C	2.5	0.0	i	-8.3	0.8	0.3
COc1ccccc1-c1cc(C(F)(F)F)nc(S(=O)(=O)CCCC(=O)Nc2cccnc2Cl)n1	-0.7	-0.3	i	49.9*	-13.1	-0.9
CCOc1ccc(C2=CS/C(=C(\C#N)c3nnc4n3CCCCC4)N2CC)cc1	15.1*	-0.1	i	-5.3	-9.2	0.0
CCN(CC)c1ccc(C=C(c2nnnn2-c2ccccc2)c2nnnn2-c2ccccc2)cc1	0.2	-0.2	3.09*	8.7	3.2	-0.8
O=c1[nH]c2ccc([N+](=O)[O-])cc2nc1/C=C(\O)c1ccccc1	-0.1	·	1.65*	-1.1	-0.3	-0.5
COc1ccc(N2C3=C(CC4=C2CCCC4=O)C(=O)CCC3)cc1	0.2	-0.3	i	-14.7	-3.7	-0.1
C/C(CC(=O)NCc1ccco1)=N\NC(=O)C(c1ccccc1)c1ccccc1	-1.4	-0.2	i	-1.4	27.3	76.8*
SMILES	S1P4 agonist	Hsp70 activator	HSV replic up	S1P4 antag	TNF death inh	zVAD death inh
O=[N+]([O-])c1ccc(Nc2cccc(F)c2)nc1	0.1	0.0	i	5.2	70.5*	2.9
CCOC(=O)C(Sc1ncnc2c1sc1nc(N3CCOCC3)c3c(c12)CCCC3)c1ccccc1 (stereo not drawn)	1.8	-0.3	i	5.3	-4.1	0.7
Cc1cc(/C=c2/sc3nc4ccccc4n3c2=O)c(C)n1-c1ccccn1	24.7*	-0.6	i	-14.4	-0.6	-1.1
CSCCC(NS(=O)(=O)c1ccc(C)c(C(=O)O)c1)C(=O)O (stereo not drawn)	-1.1	-0.2	i	-17.9	1.2	2.6
CCOC(=O)C(NC(=O)CC)(Nc1ccccc1)C(F)(F)F (stereo not drawn)	0.7	-0.4	i	7.3	-0.8	·
CC(C)CC(=O)NC(NCC1CCCO1)C(Cl)(Cl)Cl (stereo not drawn)	-1.1	-0.1	i	-12.0	-3.1	0.1
Nc1nnnn1CC(=O)N/N=C/c1ccccn1	-0.9	·	i	6.2	-0.5	-0.1
O=C(Cn1cnc2ccc(Br)cc2c1=O)c1cccs1	0.7	0.6	i	-8.7	73.6*	0.7
NC(=O)CC(NC(=O)c1ccccc1)c1ccc(NCCc2ccc(Cl)cc2)c([N+](=O)[O-])c1 (stereo not drawn)	·	·	i	·	1.2	0.0
O=C(COC(=O)/C=C/c1ccccc1[N+](=O)[O-])NCC(F)(F)F	1.6	-0.3	i	-8.6	-1.0	-1.5
Cc1csc(SCC(=O)NC(=O)NC2CCCC2)n1	1.1	-0.1	i	-13.3	56.1*	3.3
O=C(CSc1ncccn1)Nc1ccc2c(c1)CCC2	0.2	·	i	8.0	2.6	-0.2
CC1=CC(C)(C)Nc2ccc(OC(=O)CN3C(=O)c4ccccc4C3=O)cc21	-0.1	-0.4	?	-11.2	-8.0	14.3
Cc1ccc(S(=O)(=O)NCCCCCC(=O)Nc2c(C)n(C)n(-c3ccccc3)c2=O)cc1	-2.3	-0.3	i	2.5	-0.9	-0.6
Cc1ccc(-c2nc3ccccc3n2C)o1	-1.6	0.2	i	-23.3	-5.2	-0.7
Cc1cc(/C=c2\sc3nc4ccccc4n3c2=O)c(C)n1-c1ccc(C(=O)O)cc1	0.1	-0.3	i	-10.4	3.1	0.8
O=C(O)C1CCC(=O)N1Cc1ccccc1Cl (stereo not drawn)	15.1*	-0.3	i	-17.4	0.1	-0.3
Cn1cc([N+](=O)[O-])c(C(=O)Nc2cc(Oc3cccnc3)cc([N+](=O)[O-])c2)n1	-5.3	-0.5	i	31.4*	-16.1	68.7
Cc1nn(Cc2c(F)cccc2Cl)c(C)c1[N+](=O)[O-]	0.4	0.4	i	-7.5	76.3*	1.4
Cc1noc(C)c1C(=O)Nc1nnc(-c2ccccc2)s1	-1.4	-0.1	i	101.6*	-0.5	-0.4
Cc1ccc(S(=O)(=O)N[C@H](C(=O)Oc2ccc3c(C(F)(F)F)cc(=O)oc3c2)c2ccccc2)cc1	0.5	1.4	?	41.3*	-1.5	0.8
O=C(NC(=S)Nc1ccc2cn[nH]c2c1)c1ccccc1	2.3	0.0	i	3.6	-0.8	19.7
CCOC(=O)c1ccc(N=c2sc(C(=O)OC)cc(=O)n2CCCN2CCOCC2)cc1	0.3	0.4	i	59.8*	-9.6	-0.4
CCOc1ccc(C(=O)Nc2cccc(C(C)=O)c2)cc1[N+](=O)[O-]	-0.2	0.0	i	-7.2	-0.5	30.6

Bioassay records deposited in PubChem BioAssay by several laboratories.
